Screening data (PubChem)
A selection: hits, their analogues and other compounds. The true share with any hit is near 2.8%.
CF NFkB inh – cystic fibrosis NF-kB activation inhibition. KKLEB NF-kB-GFP reporter, PAF-induced, GFP fluorescence overnight. inhibition, % at 5 µM. actives 0.86% (n = 360,000). AID 588850;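 active = at least 50% inhibition at 5 µM, scaled per plate between neutral and stimulator controls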;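 also: PAF is a Pseudomonas aeruginosa culture filtrate used as stimulus; plate controls were PAF-stimulated DMSO wells for no effect and unstimulated DMSO wells for full effect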
HIF-2a block – inhibitors of HIF-2a; 786-0 RCC cells HIF-2a reporter, luciferase luminescence, overnight; inhibition, % at 18.8 µM; actives 0.72% (n = 360,000); AID 624352;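 active = inhibition of the luminescence signal of 40% or more relative to plate controls, in a single-dose primary screen at 18.75 µM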
MITF TRPM1 inh – reduces MITF-dependent TRPM1 promoter luciferase signal; inhibition, % at 12.5 µM; actives 0.83% (n = 330,000); AID 488899; SK-MEL-5 TRPM1 promoter luciferase, 24 h;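 active = mean inhibition across replicates of 60% or more, whatever share of single replicates reaches that level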
Peg3 prom inh – Peg3 promoter activity inhibition; inhibition, % at 20 µM; HeLa PEG-Prom luciferase reporter, luminescence, overnight; AID 588405; actives 1.7% (n = 360,000);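 active = inhibition of at least 50% at 20 µM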
Shn3 inh set2 – Schnurri-3 reporter inhibition in Clone20 osteoblasts; Clone20 osteoblast Shn3 3'UTR firefly luciferase, 24 h; inhibition, % at 12.5 µM; actives 0.52% (n = 360,000); AID 588674;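 active = mean inhibition of at least 75% with every replicate also reaching 75%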;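 also: 0% = median of neutral control wells and 100% = pilot-screen positive control compound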
KKLEB cytotox – counter-screen for CF NF-kB inhibitors: cytotoxicity | KKLEB CF airway cells viability, ATPlite luminescence, overnight; active compounds read low; cells stimulated with P. aeruginosa culture filtrate | activity change (cytotoxicity), % at 5 µM | actives 0.36% (n = 360,000);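 active = corrected activity change at or below -50% at 5 µM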
An asterisk follows results filed as active.

Results for COc1cccc(CNC(=O)CSc2nnc3c(n2)[nH]c2ccc(C)cc23)c1 ?
CF NFkB inh: 9; HIF-2a block: 15; MITF TRPM1 inh: 3; Peg3 prom inh: 13; Shn3 inh set2: 3; KKLEB cytotox: -4

Results for O=C(/C=C/Nc1ccc(F)cc1Br)c1ccccc1 ?
CF NFkB inh: 4; HIF-2a block: 52*; MITF TRPM1 inh: 58; Peg3 prom inh: 39; Shn3 inh set2: -7; KKLEB cytotox: -72*

How did Nc1nc(N)c2cc([N+](=O)[O-])ccc2n1 do in these assays?
CF NFkB inh: -14; HIF-2a block: 9; MITF TRPM1 inh: 14; Peg3 prom inh: 3; Shn3 inh set2: -6; KKLEB cytotox: 7

Results for O=C(Nc1ccc(OC(F)F)cc1)c1cc(S(=O)(=O)N2CCOCC2)ccc1F ?
CF NFkB inh: -1; HIF-2a block: 13; MITF TRPM1 inh: 0; Peg3 prom inh: 2; Shn3 inh set2: 0; KKLEB cytotox: 6

How did CC(C)Cn1c(N)c(C(=O)COC(=O)CC23CC4CC(CC(C4)C2)C3)c(=O)n(C)c1=O do in these assays?
CF NFkB inh: -4; HIF-2a block: 17; MITF TRPM1 inh: 42; Peg3 prom inh: 22; Shn3 inh set2: 87*; KKLEB cytotox: -4

How did COc1cc(OC)cc(-c2sc3ccc(OC)cc3c2C#CC2(N)CCCCC2)c1 do in these assays?
CF NFkB inh: 33; HIF-2a block: 0; MITF TRPM1 inh: -4; Peg3 prom inh: 95*; Shn3 inh set2: -4; KKLEB cytotox: -29

What do the screens show for `c1ccc(CN2CCC(Nc3nc(-c4cccs4)nc4ccccc34)CC2)cc1`?
CF NFkB inh: 5; HIF-2a block: 22; MITF TRPM1 inh: 25; Peg3 prom inh: 75*; Shn3 inh set2: -6; KKLEB cytotox: -18

What do the screens show for `O=C(/C=C/c1ccco1)Oc1cc(Br)cc(/C=N/NC(=O)c2ccccc2O)c1`?
CF NFkB inh: 12; HIF-2a block: -165; MITF TRPM1 inh: 25; Peg3 prom inh: 16; Shn3 inh set2: 94*; KKLEB cytotox: -18

Results for Cc1ccc2nc(-c3cc(N)cc(N)c3)oc2c1 ?
CF NFkB inh: -3; HIF-2a block: 62*; MITF TRPM1 inh: 22; Peg3 prom inh: -122; Shn3 inh set2: 36; KKLEB cytotox: -26

What do the screens show for `CC(C)OC(=O)c1ccc(NCc2cc(O)ccc2O)cc1`?
CF NFkB inh: 72*; HIF-2a block: 35; MITF TRPM1 inh: 16; Peg3 prom inh: 46; Shn3 inh set2: 95*; KKLEB cytotox: -9

Results for N#Cc1cc(C(=O)c2cc(Br)ccc2O)cn(C2CCCCC2)c1=O ?
CF NFkB inh: 33; HIF-2a block: 3; MITF TRPM1 inh: 2; Peg3 prom inh: 52*; Shn3 inh set2: 19; KKLEB cytotox: -7

What do the screens show for `CC(=O)c1sccc1NC(=O)CC(C)(C)CC(=O)O`?
CF NFkB inh: -31; HIF-2a block: 12; Peg3 prom inh: 11; Shn3 inh set2: -6; KKLEB cytotox: -2

Results for Cc1nn(Cc2c(Cl)cccc2Cl)c(C)c1NC(=O)c1cn(-c2ccccc2)nc1-c1ccccc1 ?
CF NFkB inh: 23; HIF-2a block: 34; MITF TRPM1 inh: 87*; Peg3 prom inh: 115*; Shn3 inh set2: 88*; KKLEB cytotox: -42

Results for CCCCCC1CC1C(=O)N/N=C/c1ccc(N(C)C)cc1 (stereo not given) ?
CF NFkB inh: 1; HIF-2a block: -7; MITF TRPM1 inh: -3; Peg3 prom inh: -21; Shn3 inh set2: 89*; KKLEB cytotox: -33

What do the screens show for `CC1=[N+](C)c2c(ccc3cccnc23)C1(C)C`?
CF NFkB inh: 14; HIF-2a block: -21; MITF TRPM1 inh: -35; Peg3 prom inh: 23; Shn3 inh set2: 93*; KKLEB cytotox: -1

What do the screens show for `CC(C)(C)OC(=O)N1CCC(NC(=O)c2nc[nH]c2C(=O)NCC(=O)OCc2ccccc2)CC1`?
CF NFkB inh: 16; HIF-2a block: 3; MITF TRPM1 inh: -11; Peg3 prom inh: 55*; Shn3 inh set2: -3; KKLEB cytotox: -2

How did CSc1ncccc1C(=O)N1CCN(S(=O)(=O)c2cc(C)ccc2C)CC1 do in these assays?
CF NFkB inh: 3; HIF-2a block: 18; MITF TRPM1 inh: 5; Peg3 prom inh: 11; Shn3 inh set2: -2; KKLEB cytotox: 3

How did OC(Cc1ccccc1Br)c1ncc(-c2cccc(C(F)(F)F)c2)[nH]1 (stereo not given) do in these assays?
CF NFkB inh: 18; HIF-2a block: -8; Peg3 prom inh: 41; Shn3 inh set2: 10; KKLEB cytotox: -9

What do the screens show for `CC(NC(=O)c1cc(F)c(F)cc1Cl)C1CC2CCC1C2` (stereo not given)?
CF NFkB inh: 15; HIF-2a block: 1; MITF TRPM1 inh: -11; Peg3 prom inh: 6; Shn3 inh set2: -7; KKLEB cytotox: 5

What do the screens show for `CCOC(=O)C1CCN(C(=O)c2sc3ncnc(N4CCC(C)CC4)c3c2C)CC1`?
CF NFkB inh: 6; HIF-2a block: -18; MITF TRPM1 inh: 9; Peg3 prom inh: 5; Shn3 inh set2: 31; KKLEB cytotox: -3

What do the screens show for `CCc1cccc(CC)c1NC(=O)CSc1nnc(C2CC2)n1C`?
CF NFkB inh: -13; HIF-2a block: 12; MITF TRPM1 inh: 6; Peg3 prom inh: 7; Shn3 inh set2: 8; KKLEB cytotox: 5

How did CC(C)(C)c1oc(C(=O)O)cc1CN1CCOCC1 do in these assays?
CF NFkB inh: -2; HIF-2a block: 13; MITF TRPM1 inh: 10; Peg3 prom inh: 8; Shn3 inh set2: -7; KKLEB cytotox: 8

What do the screens show for `O=C1Nc2ccccc2C(=O)N2C[C@@H](O)C[C@H]12`?
CF NFkB inh: 7; HIF-2a block: 7; MITF TRPM1 inh: 7; Peg3 prom inh: -8; Shn3 inh set2: -6; KKLEB cytotox: -10

Results for CC(C)(C)OC(=O)NCc1ccc(NC(=O)c2nc[nH]c2C(=O)NCCN(CCNC(=O)c2[nH]cnc2C(=O)Nc2ccc(CNC(=O)OC(C)(C)C)cc2)CCNC(=O)c2[nH]cnc2C(=O)Nc2ccc(CNC(=O)OC(C)(C)C)cc2)cc1 ?
CF NFkB inh: -25; HIF-2a block: 15; MITF TRPM1 inh: -2; Peg3 prom inh: 9; Shn3 inh set2: -12; KKLEB cytotox: 3

Results for COc1ccc(N)c2c1C(=O)c1ccccc1C2=O ?
CF NFkB inh: -84; HIF-2a block: -132; MITF TRPM1 inh: -16; Peg3 prom inh: -115; Shn3 inh set2: -29; KKLEB cytotox: 1

What do the screens show for `COc1ccc(C(=O)Nc2ccc(Cl)cc2C(=O)N2CCCC(C)C2)cc1OC` (stereo not given)?
CF NFkB inh: 8; HIF-2a block: 17; MITF TRPM1 inh: 2; Peg3 prom inh: 0; Shn3 inh set2: 17; KKLEB cytotox: -4

How did CC(=O)C1=C(c2ccc(Br)cc2)C(=O)c2ccccc2C1=O do in these assays?
CF NFkB inh: 81*; HIF-2a block: 30; MITF TRPM1 inh: 84*; Peg3 prom inh: 96*; Shn3 inh set2: 97*; KKLEB cytotox: -12

How did OCCCCNCc1ccc(OCc2ccc(Cl)cc2Cl)cc1 do in these assays?
CF NFkB inh: 23; HIF-2a block: -23; MITF TRPM1 inh: -5; Peg3 prom inh: 100*; Shn3 inh set2: -2; KKLEB cytotox: -15
